Experimental data reported in PubChem BioAssay (NCATS).
Active and inactive are the calls of the source. Calls come from the whole dose curve; as a rule, active = well fitted curve in the direction sought with a large enough effect; inconclusive = small, poorly fitted or top-dose-only effect, or another doubt; inactive = no such curve, though single readings can be large or run the other way.

molecular target: Methanococcus maripaludis chaperonin (MmCpn) (UniProt Q6LX38); assay: High-Throughput Screening for Modulators of Cytosolic Chaperonin Activity: MmCpn Primary Screen (AID 488978); conditions: Purified MmCpn ATPase activity, ADP HTRF detection, 10 min; series mostly up to 76.9 µM
Description: Chaperonins are key components of the cellular chaperone machinery. These large complexes consist of two stacked 7-9 membered rings, each containing a central cavity. Substrates are folded within the cavity in an ATP-dependent manner. TRiC is a complex of eight different, essential proteins. As each of the genes encoding the eight subunits is essential for cell viability and no protocol has been developed to overexpress this enzyme to high levels, several groups have turned to the archaeal homolog of TRiC from Methanococcus maripaludis (MmCpn) as a model system for the study of the type II chaperonin family.
MmCpn was kindly provided by the laboratory of Judith Frydman.
1. Dispense 1.5 ul enzyme of either TriC at 100 nM or MmCpn at 50 nM final concentration.
2. Transfer 23 nl of compound to plate, incubate 5 min at RT.
3. 1.5 ul ATP at 30 uM at final concentration dispensed into plate.
4. Incubate for 10 minutes at 37C (MmCPN), 30C (TriC).
5. 3 ul of the Cisbio ADP Transcreener HTRF detection reagent prepared according to protocol dispensed into plate.
6. Incubate for 5 minutes.
7. Read using EnVision plate reader at Excitation = 320nm and Emission = 590nm, 665nm

Sequence of Methanococcus maripaludis chaperonin (MmCpn) (Q6LX38 1-543): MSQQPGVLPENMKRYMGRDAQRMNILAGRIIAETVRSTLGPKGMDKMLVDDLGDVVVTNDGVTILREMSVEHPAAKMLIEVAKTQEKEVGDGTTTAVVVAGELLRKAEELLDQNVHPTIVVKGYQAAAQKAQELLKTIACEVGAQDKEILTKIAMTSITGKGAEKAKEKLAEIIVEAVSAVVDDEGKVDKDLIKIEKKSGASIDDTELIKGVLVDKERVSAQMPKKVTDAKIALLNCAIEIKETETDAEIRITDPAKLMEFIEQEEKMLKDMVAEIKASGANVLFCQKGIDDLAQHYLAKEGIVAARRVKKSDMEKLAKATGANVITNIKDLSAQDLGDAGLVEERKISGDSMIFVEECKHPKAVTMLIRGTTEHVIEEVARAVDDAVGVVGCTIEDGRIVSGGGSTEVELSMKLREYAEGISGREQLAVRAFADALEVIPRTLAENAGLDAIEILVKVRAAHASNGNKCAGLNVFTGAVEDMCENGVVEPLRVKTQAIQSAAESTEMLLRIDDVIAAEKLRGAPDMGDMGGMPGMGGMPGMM

Q: `S=C(Nc1ccccc1)Nc1nccs1` was tested. Which outcome did it give?
A: Its outcome is “inactive”.

Q: For `N#C/C(=C\c1ccc(O)c(O)c1)C(=O)Nc1ccccc1`, which outcome is on record?
A: Its outcome is “inactive”.

Q: Which outcome does the source give for `N.N.O=C(O)C1(C(=O)O)CCC1.[Pt+2]` here?
A: Its outcome is “inactive”.

Q: Which outcome does the source give for `Nc1c(S(=O)(=O)O)cc(Nc2ccc(Nc3nc(Cl)nc(Nc4ccc(S(=O)(=O)O)cc4)n3)c(S(=O)(=O)O)c2)c2c1C(=O)c1ccccc1C2=O` here?
A: Its outcome is “inactive”.

Q: For `O=C1c2ccccc2C(=O)c2c(NCCc3ccc(O)cc3)ccc(NCCc3ccc(O)cc3)c21`, which outcome is on record?
A: Its outcome is “inactive”.

Q: For `C/C=C/CC(C)C(O)C1C(=O)NC(CC)C(=O)N(C)CC(=O)N(C)C(CC(C)C)C(=O)NC(C(C)C)C(=O)N(C)C(CC(C)C)C(=O)NC(C)C(=O)NC(C)C(=O)N(C)C(CC(C)C)C(=O)N(C)C(CC(C)C)C(=O)N(C)C(C(C)C)C(=O)N1C` (centres undefined), which outcome is on record?
A: The outcome was “inactive”.

Q: Which outcome does the source give for `C1CCC(N=C(NC23CC4CC(CC(C4)C2)C3)N2CCOCC2)CC1` here?
A: Its outcome is “inactive”.

Q: Which outcome does the source give for `CCc1ccc(/C=C2/SC(=S)NC2=O)cc1` here?
A: The outcome was “inactive”.

Q: For `Cc1cccc(/C=C/c2ccccc2)n1`, which outcome is on record?
A: Its outcome is “inactive”.

Q: For `CN1C2CCCC1CC(NC(=O)c1nn(C)c3ccccc13)C2` (centres undefined), which outcome is on record?
A: Its outcome is “inactive”.

Q: How did the outcome turn out when `O=Nc1c(-c2c(O)[nH]c3ccccc23)[nH]c2ccccc12` was run?
A: Its outcome is “inactive”.

Q: Which outcome does the source give for `C[C@H](Cc1ccccc1)Nc1ncnc2c1ncn2[C@@H]1O[C@H](CO)[C@@H](O)[C@H]1O` here?
A: The outcome was “inactive”.

Q: With `Oc1cc2c(c(Cl)c1O)CCNCC2c1ccccc1` (centres undefined) as the molecule, how does the outcome read?
A: Its outcome is “inactive”.

Q: With `CC[N+](CC)(CC)CC` as the molecule, how does the outcome read?
A: The outcome was “inactive”.
